According to the supplement of paper PMC8728848:
Many of the other results were omitted from the sample, so the strongest signals are more common in it than they were.

Key:
Assay in all cases: glycan array binding signal (z-score within array); higher = stronger binding
Conditions in all cases: glycan notation: IUPAC condensed, linker removed
[1] = molecular target: Fuc(a1-2)Gal(b1-3)GalNAc(b1-3)Gal(a1-4)Gal(b1-4)Glc
In short: (§1)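 From the Consortium for Functional Glycomics database, 3228 arrays were curated, keeping only those whose protein sequence was available. Binding is given as a within-array Z-score averaged across arrays sharing a protein sequence and across linkers. Negative Z-scores can be read as non-binding.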

[2] = molecular target: Fuc(a1-2)Gal(b1-3)[Fuc(a1-4)]GlcNAc(b1-2)Man(a1-3)[Fuc(a1-2)Gal(b1-3)[Fuc(a1-4)]GlcNAc(b1-2)Man(a1-6)]Man(b1-4)GlcNAc(b1-4)[Fuc(a1-6)]GlcNAc(b1-4)[Fuc(a1-6)]GlcNAc
In short: as §1

[3] = molecular target: Fuc(a1-2)[Gal(a1-3)]Gal(b1-3)GlcNAc(b1-3)GalNAc
In short: as §1

[4] = molecular target: Fuc(a1-2)[Gal(a1-3)]Gal(b1-4)GlcNAc(b1-6)GalNAc
In short: as §1

[5] = molecular target: Fuc(a1-2)[GalNAc(a1-3)]Gal(b1-3)GlcNAc
In short: as §1

[6] = molecular target: Fuc(a1-2)[GalNAc(a1-3)]Gal(b1-3)GlcNAc(b1-2)Man(a1-3)[Fuc(a1-2)[GalNAc(a1-3)]Gal(b1-3)GlcNAc(b1-2)Man(a1-6)]Man(b1-4)GlcNAc(b1-4)[Fuc(a1-6)]GlcNAc
In short: as §1

[7] = molecular target: Fuc(a1-3)[Gal(b1-4)]Glc6S
In short: as §1

[8] = molecular target: Fuc(a1-3)[Gal(b1-4)]GlcNAc(b1-2)Man(a1-3)[Fuc(a1-3)[Gal(b1-4)]GlcNAc(b1-2)Man(a1-6)]Man(b1-4)GlcNAc(b1-4)[Fuc(a1-6)]GlcNAc
In short: as §1

[9] = molecular target: Fuc(a1-3)[GalNAc(b1-4)]GlcNAc6S
In short: as §1

[10] = molecular target: Gal(a1-3)Gal(b1-3)GlcNAc(b1-2)Man(a1-3)[Gal(a1-3)Gal(b1-3)GlcNAc(b1-2)Man(a1-6)]Man(b1-4)GlcNAc(b1-4)GlcNAc
In short: as §1

[11] = molecular target: Gal(a1-3)Gal(b1-3)GlcNAc(b1-3)GalNAc
In short: as §1

[12] = molecular target: Gal(a1-3)Gal(b1-4)GlcNAc(b1-6)GalNAc
In short: as §1

[13] = molecular target: Gal(a1-3)Gal(b1-4)[Fuc(a1-3)]GlcNAc(b1-2)Man(a1-3)[Gal(a1-3)Gal(b1-4)[Fuc(a1-3)]GlcNAc(b1-2)Man(a1-6)]Man(b1-4)GlcNAc(b1-4)GlcNAc
In short: as §1

Gal(a1-4)GlcNAc = molecular target: Gal(a1-4)GlcNAc
In short: as §1

Gal(a1-6)Glc = molecular target: Gal(a1-6)Glc
In short: as §1

[14] = molecular target: Gal(b1-3)GalNAc(b1-4)Gal(b1-4)Glc
In short: as §1

[15] = molecular target: Gal(b1-3)GlcNAc(a1-6)Gal(b1-4)GlcNAc
In short: as §1

[16] = molecular target: Gal(b1-3)GlcNAc(b1-3)Gal(b1-3)GlcNAc
In short: as §1

[17] = molecular target: Gal(b1-3)GlcNAc(b1-3)Gal(b1-4)GlcNAc
In short: as §1

[18] = molecular target: Gal(b1-3)GlcNAc(b1-3)Gal(b1-4)[Fuc(a1-3)]GlcNAc(b1-6)[Gal(b1-3)GlcNAc(b1-3)]Gal(b1-4)Glc
In short: as §1

[19] = molecular target: Gal(b1-3)[Fuc(a1-4)]GlcNAc(b1-2)Man
In short: as §1

[20] = molecular target: Gal(b1-3)[Fuc(a1-4)]GlcNAc(b1-3)Gal(b1-4)[Fuc(a1-3)]GlcNAc
In short: as §1

[21] = molecular target: Gal(b1-3)[Neu5Ac(a2-6)]GalNAc
In short: as §1

[22] = molecular target: Gal(b1-4)GlcNAc(b1-2)Man(a1-3)[Gal(b1-4)GlcNAc(b1-2)Man(a1-6)][GlcNAc(b1-4)]Man(b1-4)GlcNAc(b1-4)[Fuc(a1-6)]GlcNAc
In short: as §1

[23] = molecular target: Gal(b1-4)GlcNAc(b1-2)Man(a1-3)[GlcNAc(b1-4)][Gal(b1-4)GlcNAc(b1-2)Man(a1-6)]Man(b1-4)GlcNAc(b1-4)GlcNAc
In short: as §1

[24] = molecular target: Gal(b1-4)GlcNAc(b1-2)Man(a1-3)[Man(a1-6)]Man(b1-4)GlcNAc(b1-4)GlcNAc
In short: as §1

[25] = molecular target: Gal(b1-4)GlcNAc(b1-2)[Gal(b1-4)GlcNAc(b1-4)]Man(a1-3)[GlcNAc(b1-4)][Gal(b1-4)GlcNAc(b1-2)Man(a1-6)]Man(b1-4)GlcNAc(b1-4)GlcNAc
In short: as §1

[26] = molecular target: Gal(b1-4)GlcNAc(b1-2)[Gal(b1-4)GlcNAc(b1-6)]Man(a1-6)[Gal(b1-4)GlcNAc(b1-2)Man(a1-3)]Man(b1-4)GlcNAc(b1-4)[Fuc(a1-6)]GlcNAc
In short: as §1

[27] = molecular target: Gal(b1-4)GlcNAc(b1-3)Gal(b1-4)GlcNAc(b1-2)[Gal(b1-4)GlcNAc(b1-3)Gal(b1-4)GlcNAc(b1-6)]Man(a1-6)[Gal(b1-4)GlcNAc(b1-3)Gal(b1-4)GlcNAc(b1-2)Man(a1-3)]Man(b1-4)GlcNAc(b1-4)GlcNAc
In short: as §1

[28] = molecular target: Gal(b1-4)GlcNAc(b1-3)Gal(b1-4)GlcNAc(b1-3)Gal(b1-4)GlcNAc(b1-3)Gal(b1-4)GlcNAc(b1-2)Man(a1-3)[Gal(b1-4)GlcNAc(b1-3)Gal(b1-4)GlcNAc(b1-3)Gal(b1-4)GlcNAc(b1-3)Gal(b1-4)GlcNAc(b1-2)Man(a1-6)]Man(b1-4)GlcNAc(b1-4)GlcNAc
In short: as §1

[29] = molecular target: Gal(b1-4)GlcNAc(b1-3)[Fuc(a1-3)GlcNAc(b1-6)]Gal(b1-4)Glc
In short: as §1

[30] = molecular target: Gal(b1-4)GlcNAc(b1-6)Gal(b1-4)GlcNAc
In short: as §1

Gal3S6S(b1-4)GlcNAc = molecular target: Gal3S6S(b1-4)GlcNAc
In short: as §1

Gal6S(b1-3)GlcNAc6S = molecular target: Gal6S(b1-3)GlcNAc6S
In short: as §1

Gal6S(b1-4)Glc6S = molecular target: Gal6S(b1-4)Glc6S
In short: as §1

Gal6S(b1-4)GlcNAc6S = molecular target: Gal6S(b1-4)GlcNAc6S
In short: as §1

GalNAc(b1-3)Gal = molecular target: GalNAc(b1-3)Gal
In short: as §1

GlcA(b1-6)Gal = molecular target: GlcA(b1-6)Gal
In short: as §1

[31] = molecular target: GlcNAc(a1-4)Gal(b1-3)GlcNAc
In short: as §1

[32] = molecular target: GlcNAc(a1-4)Gal(b1-4)GlcNAc
In short: as §1

[33] = molecular target: GlcNAc(a1-4)Gal(b1-4)GlcNAc(b1-3)Gal(b1-4)[Fuc(a1-3)]GlcNAc(b1-3)Gal(b1-4)[Fuc(a1-3)]GlcNAc
In short: as §1

[34] = molecular target: GlcNAc(b1-2)[GlcNAc(b1-6)]Man(a1-6)[GlcNAc(b1-2)Man(a1-3)]Man(b1-4)GlcNAc(b1-4)GlcNAc
In short: as §1

GlcNAc(b1-3)Fuc = molecular target: GlcNAc(b1-3)Fuc
In short: as §1

[35] = molecular target: GlcNAc(b1-3)Gal(b1-4)GlcNAc(b1-3)GalNAc
In short: as §1

[36] = molecular target: GlcNAc(b1-4)GlcNAc(b1-4)GlcNAc(b1-4)GlcNAc(b1-4)GlcNAc
In short: as §1

[37] = molecular target: Neu5Ac(a2-3)Gal(b1-4)GlcNAc(b1-6)[Neu5Ac(a2-3)Gal(b1-3)]GalNAc
In short: as §1

[38] = molecular target: Neu5Ac(a2-3)Gal(b1-4)GlcNAc6S
In short: as §1

[39] = molecular target: Neu5Ac(a2-3)[GalNAc(b1-4)]Gal(b1-4)GlcNAc
In short: as §1

[40] = molecular target: Neu5Ac(a2-6)Gal(b1-4)GlcNAc(b1-2)Man
In short: as §1

[41] = molecular target: Neu5Ac(a2-6)Gal(b1-4)GlcNAc(b1-3)Gal(b1-3)GlcNAc
In short: as §1

[42] = molecular target: Neu5Ac(a2-6)Gal(b1-4)GlcNAc(b1-3)Gal(b1-4)GlcNAc(b1-3)Gal(b1-4)GlcNAc(b1-2)Man(a1-3)[Neu5Ac(a2-6)Gal(b1-4)GlcNAc(b1-3)Gal(b1-4)GlcNAc(b1-3)Gal(b1-4)GlcNAc(b1-2)Man(a1-6)]GalNAc
In short: as §1

[43] = molecular target: Neu5Ac(a2-6)GalNAc(b1-4)GlcNAc6S
In short: as §1

[44] = molecular target: Neu5Ac(a2-8)Neu5Ac(a2-8)Neu5Ac(a2-3)Gal(b1-4)Glc
In short: as §1

B1: Epa3to1 (Candida glabrata) (protein)
chain: MGSSHHHHHHSSGLVPRGSHMKRELSSQNPFGYPIGCSPQDVAIIPGLTMELYSYPIVSGTPPNCYDASYVDPEYPRTGYLKRKMVGKSTGVTGNLNYKYSVEKACMVKYGNLPAGYNYNEPLTVSNFTMILYGYFKAQTTGLHTFFVNADDLLYINFGAGNAFDCCKREDSKTKLGEYVAYDIWHVDSSKNKVSLFLEKDLYYPIRMFFNNREYDSSLDLSFSVNGATDQISDFSGYLYSVPDQPDTCPAHIGYDTTCR
glycan array binding signal (z-score) [1]: -0.161 | glycan array binding signal (z-score) [2]: -0.07 | glycan array binding signal (z-score) [3]: -0.274 | glycan array binding signal (z-score) [4]: -0.462 | glycan array binding signal (z-score) [5]: 0.225 | glycan array binding signal (z-score) [6]: -0.204 | glycan array binding signal (z-score) [7]: 0.568 | glycan array binding signal (z-score) [8]: 0.093 | glycan array binding signal (z-score) [9]: -0.498 | glycan array binding signal (z-score) [10]: 0.169 | glycan array binding signal (z-score) [11]: -0.594 | glycan array binding signal (z-score) [12]: 0.248 | glycan array binding signal (z-score) [13]: -0.206 | glycan array binding signal (z-score) (Gal(a1-4)GlcNAc): 3.41 | glycan array binding signal (z-score) (Gal(a1-6)Glc): 1.7 | glycan array binding signal (z-score) [14]: 5.3 | glycan array binding signal (z-score) [15]: 0.409 | glycan array binding signal (z-score) [16]: -0.713 | glycan array binding signal (z-score) [17]: -0.502 | glycan array binding signal (z-score) [18]: -0.061 | glycan array binding signal (z-score) [19]: -0.37 | glycan array binding signal (z-score) [20]: -0.87 | glycan array binding signal (z-score) [21]: 5.48 | glycan array binding signal (z-score) [22]: -0.745 | glycan array binding signal (z-score) [23]: -0.291 | glycan array binding signal (z-score) [24]: 3.23 | glycan array binding signal (z-score) [25]: 0.229 | glycan array binding signal (z-score) [26]: 0.071 | glycan array binding signal (z-score) [27]: 7.55 | glycan array binding signal (z-score) [28]: -0.05 | glycan array binding signal (z-score) [29]: 2.39 | glycan array binding signal (z-score) [30]: 0.054 | glycan array binding signal (z-score) (Gal3S6S(b1-4)GlcNAc): 0.487 | glycan array binding signal (z-score) (Gal6S(b1-3)GlcNAc6S): 4.12 | glycan array binding signal (z-score) (Gal6S(b1-4)Glc6S): 6.81 | glycan array binding signal (z-score) (Gal6S(b1-4)GlcNAc6S): 9.56 | glycan array binding signal (z-score) (GalNAc(b1-3)Gal): 0.105 | glycan array binding signal (z-score) (GlcA(b1-6)Gal): 0.35 | glycan array binding signal (z-score) [31]: -0.807 | glycan array binding signal (z-score) [32]: -0.345 | glycan array binding signal (z-score) [33]: -0.037 | glycan array binding signal (z-score) [34]: -0.435 | glycan array binding signal (z-score) (GlcNAc(b1-3)Fuc): -0.291 | glycan array binding signal (z-score) [35]: 0.229 | glycan array binding signal (z-score) [36]: 4.95 | glycan array binding signal (z-score) [37]: -0.382 | glycan array binding signal (z-score) [38]: -0.83 | glycan array binding signal (z-score) [39]: -0.706 | glycan array binding signal (z-score) [40]: -0.272 | glycan array binding signal (z-score) [41]: 4.57 | glycan array binding signal (z-score) [42]: 0.07 | glycan array binding signal (z-score) [43]: -0.365 | glycan array binding signal (z-score) [44]: 0.154
